Tau fluor cs – counter-screen for tau fibril formation inhibitors; Potency, µM (titrated, usually from 57.7 µM), for inactives: at the top dose activity change, negative = decrease; hit rate 0.93% among 280,000; tau K18 P301L Alexa594 fluorescence, heparin fibrillization; AID 1463; also: nearly all actives have a fitted effect of over 55% in size
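Human tau K18 P301L (15 uM unlabeled, 0.24 uM Alexa 594-labeled) in 100 mM sodium acetate pH 7 with 20 uM heparin, 6 hr at 37 C. ThT 30 uM added, 1 hr ambient; Alexa 594 FP and total fluorescence read at 555/632 nm.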
Tau ThT inhib – blocks human tau fibril formation measured by thioflavin T; hit rate 2.1% among 270,000; AID 1460; Potency, µM (series often up to 57.4 µM), inactives show at the top dose activity, negative = inhibition, hits mostly inhibitors; recombinant tau K18 P301L (four-repeat tau fragment), heparin-induced fibrillization, ThT fluorescence; also: nearly all actives have a fitted effect of over 55% in size
Target sequence (P10636 561-689 P618L limits assumed): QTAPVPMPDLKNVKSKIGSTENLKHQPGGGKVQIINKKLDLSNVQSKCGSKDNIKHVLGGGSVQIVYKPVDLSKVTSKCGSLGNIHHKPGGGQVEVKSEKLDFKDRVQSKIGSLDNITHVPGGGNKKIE
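Tau K18 P301L fragment (15 uM unlabeled plus 0.24 uM Alexa 594-labeled) in 100 mM sodium acetate pH 7 with compound, fibrillization induced by 20 uM heparin for 6 hr at 37 C. Thioflavin T (30 uM) added, fluorescence read after 1 hr (ex 450, em 510 nm).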
Sfp inh – Sfp phosphopantetheinyl transferase inhibition | Potency, µM, inactives show largest response in the series, negative = inhibition, hits mostly inhibitors | Q9F4F7 | hit rate 3.5% among 310,000 | AID 1490 | Biochemical Sfp PPTase activity, qHTS;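 also: the enzyme is Sfp with the accession as filed and its product quenches rhodamine fluorescence; 0% = enzyme reaction without inhibitor and -100% = no enzyme wells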
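Fluorescence-quenching assay with 15 nM Sfp, 5 uM rhodamine-CoA and 12.5 uM BHQ-2-labelled ybbR peptide in pH 7.6 Hepes/MgCl2 buffer. Enzyme was pre-incubated with compound for 15 min at room temperature. Rate was taken from the 30-min fluorescence change (525/598 nm).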
Tau FP inhib – inhibitors of human tau fibril formation; Potency, µM (top dose mostly 57.7 µM), inactives show at the top dose activity, negative = inhibition, most hits filed as inhibitors; hit rate 0.39% among 280,000; K18 P301L tau heparin fibrillization, Alexa594 FP, 6 h; AID 1468; also: nearly all actives have a fitted effect of over 55% in size
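Read-out: fluorescence polarization of Alexa 594-labeled tau (0.24 uM), 555 nm excitation, 632 nm emission. Mixtures held 15 uM unlabeled K18 P301L, compound and 20 uM heparin, pH 7 acetate buffer, incubated 6 hr at 37 C.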
PLK1 PBD inh – inhibitors of human PLK1 polo-box domain binding; P53350; Plk1 PBD binding of FITC phosphopeptide, fluorescence polarization; Potency, µM, for inactives: max response, negative = inhibition, hits mostly inhibitors; hit rate 2.8% among 360,000; also: series mostly up to about 57 µM; nearly all actives have a fitted effect of over 65% in size
VDR inhibitor – vitamin D3 receptor (human) inhibition | P11473 | VDR-SRC2-3 peptide fluorescence polarization, 2 h | Potency, µM, inactives show max response, negative = inhibition, actives largely listed as inhibitors | hit rate 0.93% among 400,000 | AID 504847
Target sequence (P11473 whole entry, looked up): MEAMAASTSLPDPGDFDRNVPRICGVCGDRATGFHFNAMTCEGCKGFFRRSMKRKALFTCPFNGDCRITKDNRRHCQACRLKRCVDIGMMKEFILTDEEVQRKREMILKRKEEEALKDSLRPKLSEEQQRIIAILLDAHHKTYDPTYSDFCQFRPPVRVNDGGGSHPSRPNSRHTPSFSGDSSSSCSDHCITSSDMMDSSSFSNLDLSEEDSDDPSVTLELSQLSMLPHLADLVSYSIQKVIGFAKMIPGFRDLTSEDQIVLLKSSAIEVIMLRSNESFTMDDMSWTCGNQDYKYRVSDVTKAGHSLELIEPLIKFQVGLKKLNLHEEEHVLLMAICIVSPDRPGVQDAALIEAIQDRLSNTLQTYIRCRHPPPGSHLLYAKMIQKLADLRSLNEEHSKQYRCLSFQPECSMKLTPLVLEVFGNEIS
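VDR–SRC2-3 interaction, FP format. Cmpds 23 nl via pintool, brief spin, 2 h ambient incubation.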
Numbers without * were called inactive; u = inconclusive; x = no result given; [ ] = remark or other dose. The list is not random: actives were taken first. Their share in the collection is about 6%. Calls follow the shape of the dose curve; as a rule, active = well fitted curve in the direction sought with a large enough effect; inconclusive = small, poorly fitted or top-dose-only effect, or another doubt; inactive = no such curve, though single readings can be large; an effect the other way counts as inactive or inconclusive. Unless noted, % is scaled to controls: 0 for no effect and ±100 for the full control effect; potency is read from the fitted curve at half-maximal effect.

SMILES | Tau fluor cs | Tau ThT inhib | Sfp inh | Tau FP inhib | PLK1 PBD inh | VDR inhibitor
CC1(C)Cc2ccccc2C(/C(=N\Nc2cccc(Cl)c2)C(N)=O)=N1 | u | 14µM* | 1% | 9% | -4% | -14%
COc1ccc(Cl)cc1C(=O)Nc1ccc(NC(C)=O)cc1 | -7% | 5% | 17% | 8% | 5% | 5%
CCOC(=O)N1CCN(C(=O)Cc2ccc(Cl)cc2)CC1 | 2% | 1% | 19% | 2% | -5% | -9%
COc1cc(OC)c(C2CC(=O)N3CN(c4ccccc4C)CSC3=C2C#N)cc1OC (stereo not drawn) | -24% | 28µM* | 4µM* | 32µM* | x | x
COCCNC(=O)C1CCCN(C(=O)c2cc(-c3ccccc3)cs2)CC1 (stereo not drawn) | x | x | x | x | 5% | x
O=C(NCc1ccc2c(c1)OCO2)c1ccc(C2SCC(=O)N2Cc2ccco2)cc1 (stereo not drawn) | -2% | -10% | 35µM* | 2% | -5% | -14%
CC1(O)C(=O)C=C2C=C3CCCN3C=C2C1=O (stereo not drawn) | -26%[11.6 µM] | u | -9% | -16%[11.6 µM] | x | x
O=C(Nc1c(-c2ccc3c(c2)OCO3)[nH][nH]c1=O)c1ccccc1 | x | x | x | x | 13µM* | x
CCN(CC)c1ccc(/C=N/n2nnnc2N)c(O)c1 | -18% | u | -17% | 6% | -5% | -3%
Cc1ccc(NC(=O)C2CCN(S(=O)(=O)c3c(C)nn(C)c3C)CC2)c(Cl)c1 | x | x | 11% | x | -2% | 8%
Nc1nc(=O)n(C2OC(CO)C(O)C2O)cc1Cl (stereo not drawn) | -8% | -4% | -29% | -4% | x | -5%
COc1ccc(-c2cc(C(=O)Nc3cc(C)nn3-c3ccccc3)no2)cc1OC | -5% | -5% | 21% | -2% | 38µM* | -18%
COC(=O)c1ccc([C@@H]2Nc3c(OC)ccc(C)c3[C@@H]3C=CC[C@@H]32)cc1 | u | 13µM* | x | u | x | -3%
COc1ccc(C#Cc2cccc(-c3nc(C(=O)N4CCN(C)CC4)cc4c3[C@H](CCO)N(S(=O)C(C)(C)C)C4)c2)cc1OC (stereo partly drawn) | x | x | x | x | -1% | x
CCCc1nn2c(=O)c(C(c3ccc(C)cc3)c3c(O)nc4sc(CCC)nn4c3=O)c(O)nc2s1 | -4% | -10% | 9% | -1% | -19% | 1%
COC(=O)CCC(=O)Nc1ccc(N=Nc2ccccc2)cc1 | u | 11µM* | -40% | -11% | -28% | -4%
O=C(O)/C=C/C(=O)NNc1ncnc2ccccc12 | -11% | u | 56µM* | -1% | -6% | 5%
O=S(=O)(/N=C(/NC(=S)Nc1ccccc1)c1ccccc1)c1ccc(Cl)cc1 | x | x | 45µM* | x | 12µM* | u
Cc1ccccc1Nc1nc(CSc2nnnn2-c2ccccc2)cs1 | u | u | 45µM* | 7% | u | 4%
CCOc1cc2[nH]c(=S)n(CCC(=O)NC3CCCCC3)c(=O)c2cc1OCC | x | x | x | x | -5% | x
Cc1ccc(Nc2nn3c(=O)c4cc5c(cc4nc3s2)OCO5)cc1Cl | -21% | u | x | -11% | x | 3%
S=c1[nH]nc(-c2cccnc2)n1/N=C/c1ccccc1 | -5% | -5% | -14% | -1% | -3% | 4%
COc1cccc(CN2CCNC(=O)C2CC(=O)NCC(C)(C)N2CCOCC2)c1OC (stereo not drawn) | x | x | 6% | x | -10% | -4%
COc1cc(C(=S)N2CCOCC2)cc(OC)c1OC(=O)c1ccc(F)cc1 | x | x | 28µM* | x | 12µM* | u
Nc1cccc2[nH]c(C(F)(F)F)nc12 | u | u | 4% | 11% | u | -9%
SMILES | Tau fluor cs | Tau ThT inhib | Sfp inh | Tau FP inhib | PLK1 PBD inh | VDR inhibitor
CC1(C)O[C@H]2[C@@H](O1)[C@@H](C(=O)Nc1ccccc1C(F)(F)F)O[C@@H]1OC(C)(C)O[C@@H]12 | -6% | 10% | x | -4% | x | 15%
CCOC(=O)C1=C(C)Nc2ccccc2S1 | -27% | x | 50µM* | -6% | u | u
CCOC(=O)c1cnc2ccc(OC)cc2c1Nc1ccc2c(c1)OCCO2 | u | u | -10% | -3% | -4% | 33%
O=C(OCCN1CCCCC1)c1ccc(Cl)cc1 | -8% | -9% | 89µM* | -9% | -3% | -13%
S=c1nc[nH]c2c1sc1nc(-c3ccccc3)c3c(c12)CCCC3 | u | u | 0% | u | 30µM* | 2%
CCN(CC)C(=O)c1sc2c(c1C)c(=O)n(Cc1ccccc1)c(=O)n2Cc1ccccc1C | -6% | -6% | x | -7% | x | 2%
O=C(Cc1ccccc1[N+](=O)[O-])NCC(O)c1ccc2c(c1)OCO2 (stereo not drawn) | x | x | x | x | -13% | -9%
CC(C)(C)c1csc(NC(=O)Cn2c(=O)oc3ccccc32)n1 | -11% | -5% | -13% | -8% | 27µM* | 8%
Cc1ccccc1OCC(=O)N1CCC(c2nc3ccccc3s2)CC1 | -4% | -11% | x | 7% | x | 0%
COc1cc(/C=C2/CC/C(=C/c3ccc(O)c(OC)c3)C2=O)ccc1O | -22% | 0.89µM* | u | u | u | -9%
CCCCSc1nnc2c(n1)OC(C(=O)c1ccccc1)Nc1ccccc1-2 (stereo not drawn) | u | 32µM* | -6% | u | x | x
O=C(N/N=C\c1ccc(O)c([N+](=O)[O-])c1)C1COc2ccccc2O1 (stereo not drawn) | -12% | 10µM* | -3% | u | -2% | -6%
Cc1cc(Nc2cccc(Cl)c2)nc2ccc(NC(=O)c3ccc(F)cc3Cl)cc12 | 4.5µM*[quencher] | u | x | u | x | 10%
CCCCc1ccc(/C=C2\C(=O)c3ccccc3C(O)=C2C(=O)OCC)cc1 | u | 18µM* | 3.2µM* | u | x | x
C(=N\Nc1nc(-c2ccccc2)cs1)/c1ccco1 | 14µM*[quencher] | 14µM* | u | u | -16% | -13%
O=C(COc1ccc([N+](=O)[O-])cc1)N/N=C/c1cc([N+](=O)[O-])ccc1N1CCOCC1 | -26% | 4µM* | 5% | -3% | -9% | -6%
O=c1[nH]c2ccccc2c2ccc(Cl)cc12 | x | x | x | x | -2% | -20%
COc1ccc(CC(=O)NNC(=O)CCC(=O)Nc2cc(C)ccc2C)cc1 | -4% | -1% | 11% | 0% | u | 89µM*
O=c1[nH][nH]c2c1[C@H](c1ccc(Cl)cc1)O[C@H](C1CC1)C2 | x | x | x | x | 12µM* | x
Cc1cccc(NC(=O)c2ccc3c(O)c(S(=O)(=O)c4ccccc4)c(=O)[nH]c3c2)c1C | -1% | -5% | x | 0% | x | 7%
Cc1ccc(CN(Cc2ccco2)c2cnc(S(C)(=O)=O)nc2C(=O)Nc2ccccc2Br)o1 | -15% | -9% | x | -2% | x | -8%
COc1ccc(NC(=O)CN(c2ccc(F)cc2)S(=O)(=O)c2ccccc2)c(OC)c1 | x | x | 5% | x | -9% | -5%
N#CC1=C(N)C(C#N)(C#N)C(c2ccncc2)C2CN(C(=O)OCc3ccccc3)CC=C12 (stereo not drawn) | -15% | 25µM* | 17% | u | -14% | u
O=C(Nc1ccccc1Cl)Nc1ccccc1Cl | -12% | x | 26% | 0% | -2% | 8%

Source: PubChem
